Hit rate of the full screen: of about 1,300 compounds, about 150 (12%) were called active. Inconclusive results (about 30%) are left out. The entries come from a sample that favours actives as a whole. Unmarked numbers belong to inactive results. Calls follow the shape of the dose curve; as a rule, active = well fitted cell-killing curve with a large enough effect; inconclusive = small, poorly fitted or top-dose-only effect, or effect the other way; inactive = flat fitted curve, though single readings scatter.
Test: qHTS of small molecules that selectively kill Giardia lamblia: Hit Validation in HepG2 cytotox;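 also: compound exposure lasted overnight at 37 deg C; nearly all actives have a fitted effect of over 55% in size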;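 as to activity change, negative = cytotoxicity: viability measured as cellular ATP by ATPLite luminescence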
Settings: cell viability; Potency: HepG2 cytotoxicity; series mostly up to 38.3 µM; activity change, negative = cytotoxicity: at the top concentration
Method in brief: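 Counterscreen cytotoxicity: ATPLite luminescence (15 min, room temperature) measured in HepG2 cells exposed overnight at 37 deg C to pin-transferred compound (23 nL) after overnight pre-incubation.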
% is scaled to controls: 0 for no effect and ±100 for the full control effect; potency is read from the fitted curve at half-maximal effect.

SMILES	activity change, negative = cytotoxicity	Potency
CSC1SCC2C(=O)N(C)C(C(C)C)C(=O)OCC(NC(=O)c3cnc4ccccc4n3)C(=O)NC(C)C(=O)N(C)C1C(=O)N(C)C(C(C)C)C(=O)OCC(NC(=O)c1cnc3ccccc3n1)C(=O)NC(C)C(=O)N2C (stereo not drawn)	–	0.0117 µM (active)
Cc1cc(N2CCN(C)CC2)nc2ccc(NC(=S)N3CCN(c4cccc(Cl)c4)CC3)cc12	-14.4%	–
CCOC(=O)CSc1ccc(C(=O)NCCCN2CCOCC2)cc1[N+](=O)[O-]	1.58%	–
Cc1ccc(S(=O)(=O)N2[C@@H](c3ccc(F)cc3)C(C(=O)O)=CC[C@H]2c2cccc(C)c2)cc1	7.11%	–
COc1cc(Nc2ccc(C)cc2)c([N+](=O)[O-])nc1[N+](=O)[O-]	14.5%	–
O=C(NNC(=O)c1cc(-c2ccncc2)nc2ccccc12)c1ccccc1O	-18.8%	–
COc1ccc(OC)c(CCNC(=O)CSc2ccsc2[N+](=O)[O-])c1	-0.302%	–
O=c1[nH]c2cccnc2n1-c1ccc([N+](=O)[O-])cc1	17%	–
Cc1ccc(CN=c2c([N+](=O)[O-])nn(-c3cccc(C)c3)n2O)cc1	9.21%	–
CCOC(=O)N1CCN(C(=O)c2ccc(Cl)c(NC(=O)c3cccs3)c2)CC1	17.8%	–
O=[N+]([O-])c1nn(-c2ccc3c(c2)OCCO3)n(O)c1=NCc1ccc(F)cc1	23.9%	–
O=C(Nc1ccccc1N1CCOCC1)c1ccc([N+](=O)[O-])o1	20.1%	–
O=C(COc1cccnc1[N+](=O)[O-])Nc1ccc2c(c1)CCC2	27.1%	–
CCN(CCCNC(=O)c1nn(C)c2c1CS(=O)(=O)c1ccccc1-2)Cc1ccccc1	8.51%	–
Cc1cc(Nc2ccccc2)c2c([N+](=O)[O-])cc(C)c(C)c2n1	9.04%	–
O=C(c1ccco1)N1CCN(c2c([N+](=O)[O-])nn(-c3ccc(Cl)cc3)[n+]2[O-])CC1	-1.34%	–
Cc1ccc(S(=O)(=O)CC(=O)Nc2ncc([N+](=O)[O-])s2)cc1	1.79%	–
O=[N+]([O-])c1ccc(-c2ccn[nH]2)o1	-11.6%	–
O=C(Cc1ccccc1)Nc1nnc(-c2cccs2)s1	-2.94%	–
CC(C)C(=O)NC(=S)Nc1ccc(S(=O)(=O)N2CCCC2)cc1	2.66%	–
O=[N+]([O-])c1nn(-c2ccc3c(c2)OCCO3)n(O)c1=Nc1ccc(Cl)cc1	20.9%	–
O=S(=O)(Nc1cc(Sc2cccc3cccnc23)c(O)c2ccccc12)c1ccc(F)cc1	–	4.65 µM (active)
O=C(N/N=C/c1ccc([N+](=O)[O-])o1)C1CC1	-6.15%	–
O=C(Cc1c(F)cccc1Cl)Nc1ncc([N+](=O)[O-])s1	-17.9%	–

SMILES	activity change, negative = cytotoxicity	Potency
Cc1cccc(NC(=O)CN2C(=O)S/C(=C\c3ccc(O)c([N+](=O)[O-])c3)C2=O)c1	1.03%	–
CS(=O)(=O)N1CCN(c2ccccc2NC(=O)c2ccc([N+](=O)[O-])o2)CC1	-6.16%	–
O=C(CNC(=O)c1ccccc1F)N/N=C/c1cc(Br)ccc1OCc1ccccc1	-8.87%	–
O=[N+]([O-])c1ccc2c3n([n+]([O-])c2c1)CCN=C3c1ccc(Cl)cc1	16.8%	–
NC(=O)c1ccc(NC(=O)COc2ccc([N+](=O)[O-])cc2Cl)cc1	15.1%	–
Cc1ccc(OCC(=O)Nc2cc(S(=O)(=O)N3CCOCC3)ccc2Cl)c([N+](=O)[O-])n1	2.02%	–
COc1ccc(-n2nc([N+](=O)[O-])c(=NCCc3ccc(OC)c(OC)c3)n2O)cc1	19.2%	–
COc1ccc(S(=O)(=O)N2CCN(C(=O)c3ccc([N+](=O)[O-])o3)CC2)cc1	1.33%	–
Cc1cc2[nH]c3c(c[n+](C)c4ccccc34)c2cc1C	–	3.29 µM (active)
CCOC(=O)N=Nc1c2ccccc2c2nc3no[nH]c3nc12	–	0.736 µM (active)
NC(=O)c1c(NC(=O)c2ccc([N+](=O)[O-])o2)sc2c1CCCC2	–	11.7 µM (active)
Cc1c[n+]([O-])ccc1[N+](=O)[O-]	1.35%	–
O=C(Nc1ccc2oc(-c3cccnc3)nc2c1)c1ccc([N+](=O)[O-])o1	–	13.1 µM (active)
Cn1nc(-c2ccc(F)cc2)nc2c(=O)n(C)c(=O)nc1-2	–	2.61 µM (active)
O=C1CC(c2ccc(F)cc2)CC2=C1C(c1ccc([N+](=O)[O-])o1)Nc1ccccc1N2 (stereo not drawn)	0.0723%	–
Cc1ccc(-c2nnc(NC(=O)c3ccc([N+](=O)[O-])o3)o2)c(C)c1	-10.4%	–
Cc1cc(N2CCN(C)CC2)nc2ccc(NC(=S)N3CCN(c4ccc(F)cc4)CC3)cc12	–	20.7 µM (active)
O=C(/C=C/c1cccc([N+](=O)[O-])c1)c1ccco1	17.7%	–
O=C(Nc1ncc([N+](=O)[O-])s1)c1ccco1	-8.55%	–
O=c1c2c([N+](=O)[O-])cc([N+](=O)[O-])cc2nc2ccccn12	12.5%	–
[O-][n+]1c2cc(C(F)(F)F)ccc2c2n1CCN=C2c1ccc(Cl)cc1	6.18%	–
O=C(COc1cccnc1[N+](=O)[O-])NCc1cccs1	7.57%	–
CCCC(=O)N1CCN(c2ccc(NC(=O)c3ccc([N+](=O)[O-])o3)cc2)CC1	–	3.29 µM (active)
O=[n+]1c2c(n([O-])c3cc(Br)ccc31)CCC2	22.2%	–

— PubChem BioAssay AID588382 (National Center for Advancing Translational Sciences (NCATS), 2011)
